Inconclusive results are not listed. Calls follow the shape of the dose curve; as a rule, active = well fitted inhibition curve with a large enough effect; inconclusive = small, poorly fitted or top-dose-only effect; inactive = flat fitted curve, though single readings scatter.
Target: Luciferin 4-monooxygenase (Photinus pyralis) (UniProt P08659)
Test: Biochemical firefly luciferase enzyme assay for NPC (AID 624030);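 also: purified P. pyralis luciferase at 10 nM with luciferin and ATP substrate; 0% = DMSO and -100% = full luciferase inhibition by PTC124 control; nearly all actives have a fitted effect of over 70% in size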
Details: purified P. pyralis luciferase, luminescence, 5 min; series mostly up to 58.6 µM; activity change, negative = inhibition: at the top concentration
In short: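 Direct inhibition of firefly luciferase enzyme (10 nM final, 50 mM Tris Acetate) assessed by luminescence within 5 minutes. Percent activity scaled between DMSO and PTC124 positive control, with concentration-effect curves classified by fit quality and response.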

Luciferin 4-monooxygenase (Photinus pyralis), sequence (P08659 whole entry, looked up): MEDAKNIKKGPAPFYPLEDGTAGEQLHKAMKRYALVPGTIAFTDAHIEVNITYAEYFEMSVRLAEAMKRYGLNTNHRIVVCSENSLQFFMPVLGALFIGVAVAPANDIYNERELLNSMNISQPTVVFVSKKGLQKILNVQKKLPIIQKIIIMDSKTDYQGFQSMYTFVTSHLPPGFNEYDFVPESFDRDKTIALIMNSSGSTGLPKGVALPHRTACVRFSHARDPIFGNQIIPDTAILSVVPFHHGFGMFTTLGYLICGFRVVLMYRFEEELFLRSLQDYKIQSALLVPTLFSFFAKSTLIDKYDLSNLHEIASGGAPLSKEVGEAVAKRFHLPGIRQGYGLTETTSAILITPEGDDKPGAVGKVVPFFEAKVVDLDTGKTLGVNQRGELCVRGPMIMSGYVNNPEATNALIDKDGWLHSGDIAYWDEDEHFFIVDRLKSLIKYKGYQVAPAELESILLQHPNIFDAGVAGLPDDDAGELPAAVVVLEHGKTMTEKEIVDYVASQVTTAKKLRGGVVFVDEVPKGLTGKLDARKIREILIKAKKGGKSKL

Activity change, negative = inhibition, inactive:
O=C(O)/C=C(/CC(=O)O)C(=O)O -5.89%, CC(=O)O[C@H]1CC[C@@]2(C)C(=CCC3C2CC[C@]2(C)C(c4cccnc4)=CCC32)C1 (stereo partly drawn) 2.55%, CSCC[C@H](NC(=O)[C@@H](Cc1ccc(O[S+](=O)([O-])O)cc1)NC(=O)[C@H](N)CC(=O)O)C(=O)NCC(=O)N[C@@H](Cc1c[nH]c2ccccc12)C(=O)N[C@H](CCSC)C(=O)N[C@H](CC(=O)O)C(=O)N[C@@H](Cc1ccccc1)C(N)=O -9.06%
